Data as given in the supplement of paper PMC10849652.
The full data set covers some 7,900 targets. This sample favours those with a hit. About 0.6% of all pairs of compound and target were hits. Unmarked numbers belong to inactive results.

Compound: C1=CC=C(C=C1)[C@H](COC2=CC3=C(C=C2)NC(=O)N3)NC(=O)C4=CC=CN(C4=O)CC5=CC(=C(C=C5)F)F
Experiment: log2 fold change, soluble protein after heating vs DMSO (PISA); higher = thermal stabilisation; K562 cells, 10 uM, 30 min; active = over 0.2 and 3.5 SD of the protein, either way, in both replicates (recomputed)
How it was run: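 Soluble protein was quantified by TMTpro 16plex LC-MS/MS after channel sums were equalised. It was obtained as the supernatant after 21,000xg for 90 min from pooled aliquots of K562 cells (2×10^6 cells/mL, 10 μM compound, 30 min) heated for 3 min across 48°C-58°C and extracted in PBS with 0.5% NP-40 at 4°C. Thermal stability values are relative to control samples and come from duplicates. They are given as log2 fold changes.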

Chain of UniProt P21796 (P21796 whole entry, looked up): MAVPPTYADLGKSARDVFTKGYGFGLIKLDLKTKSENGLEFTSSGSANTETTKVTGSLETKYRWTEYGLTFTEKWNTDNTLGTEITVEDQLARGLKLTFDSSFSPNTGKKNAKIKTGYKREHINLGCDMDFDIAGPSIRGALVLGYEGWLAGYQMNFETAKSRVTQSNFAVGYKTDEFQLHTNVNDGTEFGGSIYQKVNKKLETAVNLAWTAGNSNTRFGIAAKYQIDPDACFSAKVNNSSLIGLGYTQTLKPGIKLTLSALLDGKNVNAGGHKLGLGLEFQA
Chain of UniProt Q86WV6 (Q86WV6 whole entry, looked up): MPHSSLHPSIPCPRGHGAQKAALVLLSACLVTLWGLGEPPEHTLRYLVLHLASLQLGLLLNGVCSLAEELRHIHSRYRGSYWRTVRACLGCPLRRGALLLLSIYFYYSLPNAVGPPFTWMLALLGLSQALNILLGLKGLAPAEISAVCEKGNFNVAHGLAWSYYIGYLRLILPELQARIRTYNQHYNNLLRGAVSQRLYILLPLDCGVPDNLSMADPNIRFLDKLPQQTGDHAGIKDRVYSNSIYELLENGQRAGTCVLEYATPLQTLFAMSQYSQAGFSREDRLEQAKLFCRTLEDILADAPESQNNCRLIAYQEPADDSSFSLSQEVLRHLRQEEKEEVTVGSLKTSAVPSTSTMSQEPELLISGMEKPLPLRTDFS
Chain of UniProt Q15061 (Q15061 whole entry, looked up): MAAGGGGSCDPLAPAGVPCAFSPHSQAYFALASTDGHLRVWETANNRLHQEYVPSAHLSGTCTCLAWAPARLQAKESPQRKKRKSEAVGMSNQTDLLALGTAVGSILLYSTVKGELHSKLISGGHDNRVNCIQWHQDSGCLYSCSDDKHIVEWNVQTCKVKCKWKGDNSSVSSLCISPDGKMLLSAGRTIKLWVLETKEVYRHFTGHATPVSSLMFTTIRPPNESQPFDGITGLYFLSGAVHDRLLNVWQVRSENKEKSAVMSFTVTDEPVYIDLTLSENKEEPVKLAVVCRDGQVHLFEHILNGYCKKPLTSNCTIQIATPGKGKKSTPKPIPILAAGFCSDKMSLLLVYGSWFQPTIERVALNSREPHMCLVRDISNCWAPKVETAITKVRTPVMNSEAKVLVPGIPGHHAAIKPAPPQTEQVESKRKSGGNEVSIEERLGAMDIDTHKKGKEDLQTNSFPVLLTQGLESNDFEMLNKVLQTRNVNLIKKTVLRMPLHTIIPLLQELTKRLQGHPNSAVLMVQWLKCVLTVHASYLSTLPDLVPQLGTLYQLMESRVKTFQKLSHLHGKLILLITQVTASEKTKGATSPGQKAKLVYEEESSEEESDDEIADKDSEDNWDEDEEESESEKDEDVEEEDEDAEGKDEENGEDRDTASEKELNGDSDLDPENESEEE
Chain of UniProt Q9Y2I8 (Q9Y2I8 whole entry, looked up): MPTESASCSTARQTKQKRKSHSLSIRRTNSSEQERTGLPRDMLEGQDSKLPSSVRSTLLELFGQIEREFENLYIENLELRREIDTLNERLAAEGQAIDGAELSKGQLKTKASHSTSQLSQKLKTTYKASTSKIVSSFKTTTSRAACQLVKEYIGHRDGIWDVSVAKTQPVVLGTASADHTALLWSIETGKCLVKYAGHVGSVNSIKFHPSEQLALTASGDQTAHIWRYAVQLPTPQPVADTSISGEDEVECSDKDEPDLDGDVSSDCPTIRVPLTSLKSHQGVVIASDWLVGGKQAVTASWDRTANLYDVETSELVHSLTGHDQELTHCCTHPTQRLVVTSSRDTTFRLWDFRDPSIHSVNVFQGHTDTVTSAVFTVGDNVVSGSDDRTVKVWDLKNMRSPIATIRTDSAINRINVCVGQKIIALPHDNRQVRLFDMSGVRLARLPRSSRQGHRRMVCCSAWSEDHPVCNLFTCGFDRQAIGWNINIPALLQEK
Chain of UniProt Q9NQH7 (Q9NQH7 whole entry, looked up): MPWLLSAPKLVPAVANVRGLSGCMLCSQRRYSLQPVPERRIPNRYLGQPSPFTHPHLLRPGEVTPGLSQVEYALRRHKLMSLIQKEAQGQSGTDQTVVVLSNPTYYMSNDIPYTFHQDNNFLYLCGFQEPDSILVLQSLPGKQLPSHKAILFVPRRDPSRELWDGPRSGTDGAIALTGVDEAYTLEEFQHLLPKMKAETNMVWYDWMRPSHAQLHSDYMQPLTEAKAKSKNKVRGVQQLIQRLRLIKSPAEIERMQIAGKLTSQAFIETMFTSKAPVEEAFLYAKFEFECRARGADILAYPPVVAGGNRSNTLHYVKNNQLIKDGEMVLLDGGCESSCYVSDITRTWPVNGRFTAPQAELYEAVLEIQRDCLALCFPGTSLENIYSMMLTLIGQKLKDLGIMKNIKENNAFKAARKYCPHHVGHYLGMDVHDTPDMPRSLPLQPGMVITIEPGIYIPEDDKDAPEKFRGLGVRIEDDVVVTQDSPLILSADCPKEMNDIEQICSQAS
Chain of UniProt Q96JG6 (Q96JG6 whole entry, looked up): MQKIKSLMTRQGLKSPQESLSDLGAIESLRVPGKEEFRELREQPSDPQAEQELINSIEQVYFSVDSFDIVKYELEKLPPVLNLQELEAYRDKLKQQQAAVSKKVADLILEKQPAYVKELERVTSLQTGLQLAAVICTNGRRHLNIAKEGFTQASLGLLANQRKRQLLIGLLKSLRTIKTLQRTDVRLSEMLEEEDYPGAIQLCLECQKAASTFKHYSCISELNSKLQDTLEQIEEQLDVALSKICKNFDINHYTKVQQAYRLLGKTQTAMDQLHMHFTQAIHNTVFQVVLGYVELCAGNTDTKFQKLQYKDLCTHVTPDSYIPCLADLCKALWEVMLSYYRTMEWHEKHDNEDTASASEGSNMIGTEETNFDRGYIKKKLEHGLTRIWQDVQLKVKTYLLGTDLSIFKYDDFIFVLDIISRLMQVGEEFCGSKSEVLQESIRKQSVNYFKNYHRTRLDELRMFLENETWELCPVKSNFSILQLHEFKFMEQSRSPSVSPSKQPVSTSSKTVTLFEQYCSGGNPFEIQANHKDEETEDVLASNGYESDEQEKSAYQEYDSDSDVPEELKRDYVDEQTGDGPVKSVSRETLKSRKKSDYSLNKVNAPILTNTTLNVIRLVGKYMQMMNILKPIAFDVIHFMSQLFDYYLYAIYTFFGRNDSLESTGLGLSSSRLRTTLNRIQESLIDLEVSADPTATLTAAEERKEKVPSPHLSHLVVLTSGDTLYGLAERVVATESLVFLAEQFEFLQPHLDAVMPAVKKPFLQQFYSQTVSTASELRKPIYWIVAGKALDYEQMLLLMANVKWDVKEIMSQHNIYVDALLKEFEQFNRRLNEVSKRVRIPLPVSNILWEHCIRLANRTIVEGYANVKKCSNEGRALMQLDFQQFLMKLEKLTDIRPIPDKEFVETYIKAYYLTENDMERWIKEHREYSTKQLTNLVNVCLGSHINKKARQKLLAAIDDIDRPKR
Chain of UniProt O75674 (O75674 whole entry, looked up): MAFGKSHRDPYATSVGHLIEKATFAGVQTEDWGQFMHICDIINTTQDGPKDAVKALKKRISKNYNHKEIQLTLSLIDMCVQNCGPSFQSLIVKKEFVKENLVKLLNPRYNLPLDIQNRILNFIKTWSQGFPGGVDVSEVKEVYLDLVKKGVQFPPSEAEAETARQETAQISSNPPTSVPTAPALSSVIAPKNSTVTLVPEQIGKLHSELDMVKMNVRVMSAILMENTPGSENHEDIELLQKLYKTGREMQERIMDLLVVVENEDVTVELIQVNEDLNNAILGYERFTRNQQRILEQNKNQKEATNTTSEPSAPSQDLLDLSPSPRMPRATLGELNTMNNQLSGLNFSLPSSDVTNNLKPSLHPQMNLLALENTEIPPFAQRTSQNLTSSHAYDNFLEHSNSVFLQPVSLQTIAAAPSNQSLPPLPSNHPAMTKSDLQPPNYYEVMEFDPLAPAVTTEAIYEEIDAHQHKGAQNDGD
Chain of UniProt P54578 (P54578 whole entry, looked up): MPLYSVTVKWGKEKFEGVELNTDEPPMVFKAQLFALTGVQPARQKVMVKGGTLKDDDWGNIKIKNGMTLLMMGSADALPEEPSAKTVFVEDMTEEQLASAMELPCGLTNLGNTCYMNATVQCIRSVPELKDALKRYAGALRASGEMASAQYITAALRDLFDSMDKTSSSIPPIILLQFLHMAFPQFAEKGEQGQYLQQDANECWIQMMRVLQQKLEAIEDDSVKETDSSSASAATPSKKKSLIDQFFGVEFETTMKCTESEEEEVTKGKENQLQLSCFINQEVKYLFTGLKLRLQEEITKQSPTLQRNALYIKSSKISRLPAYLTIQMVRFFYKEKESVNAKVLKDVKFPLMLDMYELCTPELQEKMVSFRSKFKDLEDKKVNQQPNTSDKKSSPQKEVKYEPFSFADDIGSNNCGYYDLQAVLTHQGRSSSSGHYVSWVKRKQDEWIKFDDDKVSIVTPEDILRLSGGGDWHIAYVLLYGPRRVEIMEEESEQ
Chain of UniProt Q15642 (Q15642 whole entry, looked up): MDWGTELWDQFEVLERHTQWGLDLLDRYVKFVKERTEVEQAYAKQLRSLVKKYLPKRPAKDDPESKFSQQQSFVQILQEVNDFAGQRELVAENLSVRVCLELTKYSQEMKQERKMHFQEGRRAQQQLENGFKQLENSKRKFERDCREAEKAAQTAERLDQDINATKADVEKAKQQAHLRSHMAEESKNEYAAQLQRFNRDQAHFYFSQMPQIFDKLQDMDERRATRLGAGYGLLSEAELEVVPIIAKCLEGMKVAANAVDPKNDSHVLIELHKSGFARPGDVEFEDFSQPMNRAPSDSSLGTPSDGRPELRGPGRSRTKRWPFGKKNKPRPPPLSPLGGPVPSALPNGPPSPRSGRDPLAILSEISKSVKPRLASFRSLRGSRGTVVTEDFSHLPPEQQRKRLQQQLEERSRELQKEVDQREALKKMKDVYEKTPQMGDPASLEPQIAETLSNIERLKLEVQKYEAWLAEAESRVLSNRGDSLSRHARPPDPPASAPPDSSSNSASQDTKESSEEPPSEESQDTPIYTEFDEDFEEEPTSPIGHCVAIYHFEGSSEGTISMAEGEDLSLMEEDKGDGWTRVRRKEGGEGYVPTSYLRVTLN

Target	log2 fold change
WDR75 (UniProt Q8IWA0)	-0.031
WASHC2C, A0A096LPC5	0.015
VDAC1 (UniProt P21796)	0.047
WDR37 isoform 2 (UniProt Q9Y2I8)	0.039
TMEM173 (UniProt Q86WV6)	-0.035
WDR62 isoform 4 (UniProt O43379)	0.007
TRAPPC2L (UniProt Q9UL33)	-0.014
TSG101 (UniProt Q99816)	0
TRIM28 (UniProt Q13263)	-0.029
TUBA4A (UniProt C9JJQ8)	-0.081
TOMM20 (UniProt Q15388)	0.021
TMTC3 (UniProt Q6ZXV5)	-0.012
TXNIP (UniProt Q9H3M7)	-0.011
TRMT10A (UniProt Q8TBZ6)	-0.038
TUT4 (UniProt Q5TAX3)	-0.029
WDR41 (UniProt Q9HAD4)	-0.045
TRIM4 (UniProt Q9C037)	-0.049
WDR43 (UniProt Q15061)	0.026

Target	log2 fold change
WAPL isoform 3 (UniProt Q7Z5K2)	-0.116
TRAPPC6B (UniProt Q86SZ2)	-0.007
TRIP10 (UniProt Q15642)	0.016
USP15 (UniProt Q9Y4E8)	-0.038
XPOT (UniProt O43592)	-0.028
XRCC6 (UniProt P12956)	-0.04
WASHC3 (UniProt Q9Y3C0)	0.015
UFD1 isoform 1 (UniProt Q92890)	-0.011
XPNPEP3 (UniProt Q9NQH7)	-0.004
VPS52 (UniProt Q8N1B4)	0.068
WDR61 (UniProt Q9GZS3)	-0.035
TOM1L1 (UniProt O75674)	-0.019
USP3 (UniProt Q9Y6I4)	0
VPS50 (UniProt Q96JG6)	-0.039
UBR2 (UniProt Q8IWV8)	-0.16
USP14 (UniProt P54578)	-0.031
XPO1 (UniProt O14980)	-0.064
WRB (UniProt O00258)	0.002
